# Reference: PubChem BioAssay (NCI)
# The panel holds about 83,000 compounds, 20% with a hit somewhere; the sample as a whole holds those more often.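 Cells were grown in 96-well plates and exposed to the test compound at a single concentration for 48 hours; results are reported as percent growth, with values below 10 considered active.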 Active and inactive are the calls of the source.
# Test system: HCC-2998 colon
# Assay: NCI-60 one-dose screen, 48 h (100 = growth as untreated, 0 = no growth, -100 = all killed)
# Details: 10 µM unless noted
# Experimental: Growth inhibition of the HCC-2998 human tumor cell line is measured as a screen for anti-cancer activity. Cells are grown in 96 well plates and exposed to the test compound for 48 hours. Compounds are tested at a single concentration, which is 10^-5 M for most compounds. The reported endpoint is percent growth (GI% or GIPRCNT), where numbers from 0 - 100% represent growth inhibition, and numbers from -100% - 0 represent cell death. For example, a value of 40 represents 60% growth inhibition. A value of 0 means no net growth occurred over the course of the experiment. A value of -40 indicates 40% of cells at the beginning of the experiment died by the end of the experiment. A value of -100 means all cells are dead at the end of the experiment.
# NCI-60 Human Tumor Cell Lines Screen was performed using the standard one-dose NCI protocol, which is described in more detail at https://dtp.cancer.gov/discovery_development/nci-60/default.htm.
# Compounds with GIPRCNT values below 10 were considered active. Activity score was based on GIPRCNT using the following formula: […]
# Score is 0 for GIPRCNT values of 100 or above, 50 for GIPRCNT values of 0, and 100 for GIPRCNT values of -100.
row,Compound,growth
1,Cc1nc2sc(C(=O)Nc3ccccc3)c(N)c2cc1C(=O)c1ccccc1,18.2% (inactive)
2,COc1ccc2c(c1)c(-c1noc(C(=O)c3cn(C)c4ccc(Br)cc34)n1)cn2C,100% (inactive)
3,CN([O-])c1nc(N(C)[O-])nc(N2CCOCC2)n1.CN([O-])c1nc(N(C)[OH2+])nc(N2CCOCC2)n1.[Fe+3],114% [100 µM] (inactive)
4,CCN(C(=O)N1CCN(c2cc3c(cc2F)c(=O)c(C(=O)O)cn3C2CC2)CC1)c1nc(-c2ccc(Cl)cc2)cs1,25% (inactive)
5,CCOC(=O)c1c(NC(=O)c2ccc(C(C)C)cc2)sc2c(CN(C)C)c(O)ccc12,-55.8% (active)
6,C1=C(N2CCCC2)CCC1,110% (inactive)
7,CC(=O)N(N=Nc1ccccc1)c1cccc2ccccc12,94.7% (inactive)
8,CCNC(=O)c1[nH]cc(-c2ccccc2)c1-c1cc(OC)c2c(c1OC)OCO2,104% (inactive)
9,O=C(O)[C@@H]1c2ccccc2-c2ccccc2[C@H]1C(=O)O,100% (inactive)
10,CCOC(=O)C(=Cc1cccc(Br)c1)C(=O)OCC,101% (inactive)
11,CNC(=O)c1cc(Oc2ccc3c(c2)sc2nc(-c4cc(OC)c(OC)c(OC)c4)cn23)ccn1,74.6% (inactive)
12,Fc1cccc(CNc2c3ccccc3nc3ccccc23)c1F,58.4% (inactive)
13,CC(O)c1cnc(/C=C2\SC(=S)N(Cc3ccccc3)C2=O)s1 (stereo not given),107% (inactive)
14,CCCCC[C@@H]1Cc2cc(O)c(C(=O)O)c3c2[C@H](C[C@]2(OC[C@@H](CC(=O)[C@@](C)(CC)C(=O)OC)[C@@H]2C)O3)O1,133% (inactive)
15,COC1C[C@H](O[C@@H]2C[C@H](O[C@@H]3C[C@H](O[C@@H]4C(=O)c5c(cc6cc(O[C@H]7C[C@@H](O[C@H]8C[C@@H](O)[C@H](O)C(C)O8)[C@H](O)C(C)O7)c(C)c(O)c6c5O)C[C@H]4C(OC)C(=O)[C@@H](O)[C@@H](C)O)OC(C)[C@H]3O)OC(C)[C@@H]2O)OC(C)[C@@H]1O (stereo not given in full),-18.8% (active)
16,Cc1cc2c(O)c(-c3cc(Cl)ccc3Cl)c3sc(=O)oc3c2cc1C,102% (inactive)
17,CCOC(=O)c1cc(C(=O)c2cc(OC)c(OC)c(OC)c2)n2ccc(-c3ccncc3)cc12,115% (inactive)
18,O=c1oc2ccc([N+](=O)[O-])cc2cc1Br,114% (inactive)
19,COc1ccc2cc(C(=O)c3coc4ccc(O)cc34)ccc2c1,103% (inactive)
20,O=C1c2cccnc2C(=O)c2c1c(C(=O)NCCn1ccnc1)c1ccccn21,22.4% (inactive)

row,Compound,growth
1,Cc1ccc(-c2nc(N3CCNCC3)c3oc(-c4ccccc4)nc3n2)cc1,-61.1% (active)
2,CC[C@@H](C(=O)[C@@H](C)[C@@H](O)[C@H](C)[C@@H]1O[C@@H]([C@@H](CC)C(=O)NCCc2ccc(F)cc2)CC[C@@H]1C)C1O[C@]2(C=CC(=O)[C@]3(CC[C@@](C)([C@H]4CC[C@](O)(CC)[C@H](C)O4)O3)O2)[C@H](C)C[C@@H]1C (stereo not given in full),63.8% (inactive)
3,C=C1C(=O)O[C@H]2[C@H]1CC/C(COC(=O)NCc1ccc(Cn3c(=O)sn(CCI)c3=O)cc1)=C\CC[C@@]1(C)O[C@@H]21,107% (inactive)
4,COc1ccc(C2=Nc3c/c(=C\c4c(O)[nH]c5ccc(Cl)cc45)ccc3=N2)cc1,35.5% (inactive)
5,O=C(/C=C/c1cn(-c2ccccc2)nc1-c1ccc([N+](=O)[O-])cc1)c1ccc(Cl)cc1,-22% (active)
6,COc1cc(NC(C)CCCNC(C)C)c2ncccc2c1OC (stereo not given),91.7% (inactive)
7,CN1CCN(c2ccc(NC(=O)c3nc4ccc5[nH]ncc5c4c4c3CCCC4)cc2C(F)(F)F)CC1,21.1% (inactive)
8,COc1cccc(/C=C/C(=O)c2cc3c(N)c(C(=O)Nc4ccccc4)sc3nc2C)c1,-37% (active)
9,Cc1ccc(-c2cc(-c3ccc(Cl)cc3)nc(NC(=O)c3cccnc3)n2)cc1,115% (inactive)
10,COc1cc2c(c(OC)c1OC)CCC(c1cccc(C(=O)Nc3cccc(Br)c3)c1)O2 (stereo not given),103% (inactive)
11,CC(=O)Nc1nc2ccc(NS(=O)(=O)c3cccc4c(N(C)C)cccc34)cc2[nH]1,83.3% (inactive)
12,O=C(Nc1nn(-c2ccc(Cl)cc2Cl)nc1-c1ccccc1)c1ccccc1,108% (inactive)
13,C=C(C)[C@@H]1CC[C@]2(C(=O)NCC#CCN3CCN(C)CC3)CC[C@]3(C)[C@H](CC[C@@H]4[C@@](C)(CCC#N)[C@H](C(=C)C)CC[C@]43C)[C@@H]12,25.2% (inactive)
14,CC(=O)N1N=C(c2ccc(Nc3nc(Nc4ccc(Cl)cc4)nc(Nc4ccc(Cl)cc4)n3)cc2)CC1c1ccco1 (stereo not given),128% (inactive)
15,CC(=O)OC[C@]12CCC(C)(C)C[C@H]1[C@@]1(O)[C@H](O)C[C@@H]3[C@@]4(C)CCCNC(C)(C)[C@@H]4CC[C@@]3(C)[C@]1(C)CC2,109% (inactive)
16,CS(=O)(=O)Nc1cc(-c2ccc3ncnc(Nc4c(Cl)ccc5c4OCO5)c3c2)cnc1Cl,-36% (active)
17,CCCCCCCCn1ccc2cc(NC(=O)CN3CCN(c4nc(C)cc(Cl)n4)CC3)ccc21,103% (inactive)
18,Nc1c(C(=O)Nc2ccccc2Cl)sc2nc3c(cc12)C(O)CCC3 (stereo not given),64.3% (inactive)
19,O=C1c2cc(Cl)ccc2S(=O)(=O)c2c(NCCCNCCO)nc3ccccc3c21,78.5% (inactive)
20,N#Cc1cccc(F)c1,118% (inactive)
